Test results: PubChem BioAssay (EPA / NIEHS)
Values joined by “and” are separate entries in the source; they are usually repeats but may differ in a detail not shown here. Identical values can stand only once. Results filed as inconclusive are left out. Some compounds were tested as several samples or in several runs, with calls that do not always agree. Active and inactive are the calls of the source. Rule for the calls, unless noted: active = hit-call score of the fitted dose curve at least 0.9, where 1 is the maximum; inactive = score below 0.9.

What was measured:
[1] = read-out: Monokine induced gamma interferon (MIG), CXCL9 (gene 4283); assay: BSK_3C_MIG: BioMAP Diversity Plus: 3C Assay for Monokine induced gamma interferon (MIG) Biomarker Activity (AID 2283021); details: primary human endothelial cells (HUVEC); actives raise or lower the signal;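 for AC50: MIG protein level measured by immunoassay in the treated endothelial cultures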
Procedure, shortened: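 ELISA measurement of MIG in human umbilical vein endothelial cells 24 h after treatment. Cytotoxicity tracked by SRB staining in parallel cultures; gain or loss of signal fitted relative to DMSO.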

[2] = target: human Vitamin D Receptor (VDR), VDR (gene 7421) (UniProt P11473); assay: ATG_VDR_TRANS: Attagene TRANS-FACTORIAL HepG2 Assay for human Vitamin D Receptor (VDR) (AID 2283022; active = hit-call score of the fitted dose curve at least 0.9, where 1 is the maximum)
human Vitamin D Receptor (VDR), VDR (gene 7421), sequence (P11473 whole entry, looked up, the tested form may be a part): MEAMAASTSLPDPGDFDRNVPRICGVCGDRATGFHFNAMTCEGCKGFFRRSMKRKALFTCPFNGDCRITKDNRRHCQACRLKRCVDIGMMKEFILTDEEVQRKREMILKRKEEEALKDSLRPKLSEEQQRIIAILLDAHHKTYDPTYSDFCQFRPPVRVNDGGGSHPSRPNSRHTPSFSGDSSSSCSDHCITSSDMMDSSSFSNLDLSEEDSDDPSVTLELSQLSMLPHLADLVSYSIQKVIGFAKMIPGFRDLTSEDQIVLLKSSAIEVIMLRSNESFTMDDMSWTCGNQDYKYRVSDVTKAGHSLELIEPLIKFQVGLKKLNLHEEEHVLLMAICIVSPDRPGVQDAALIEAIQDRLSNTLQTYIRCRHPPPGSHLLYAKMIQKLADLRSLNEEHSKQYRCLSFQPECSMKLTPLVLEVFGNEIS
Procedure, shortened: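 Steps: transfect HepG2 with GAL4-UAS-driven reporter constructs; dose compounds 24 h; isolate RNA, reverse-transcribe, PCR-amplify with 6-FAM-labelled primer extension and HpaI digestion; quantify fragments by capillary electrophoresis relative to DMSO.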

[3] = BSK_3C_SRB: Viability Assessment in the BioMAP Diversity Plus: 3C Assay (AID 2283023); details: primary human endothelial cells (HUVEC);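 note: fitted both ways against DMSO so a hit may be signal rise or drop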
Procedure, shortened: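 Absorbance at 560 nm of sulforhodamine B-stained (0.1%) total protein served as a cytotoxicity readout in human umbilical vein endothelial cells, 24 h after chemical treatment. Signal was fitted bidirectionally relative to DMSO.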

[4] = read-out: Matrix Metallopeptidase 1 (MMP1), MMP1 (gene 4312); assay: BSK_BE3C_MMP1: BioMAP Diversity Plus: BE3C Assay for Matrix Metallopeptidase 1 (MMP1) Biomarker Activity (AID 2283024); details: primary human bronchial epithelial cells; actives raise or lower the signal
Procedure, shortened: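 ELISA measurement of MMP-1 after 24 h compound exposure of primary human bronchial epithelial cells. Changes in either direction fitted relative to DMSO; parallel SRB staining checked overt cytotoxicity.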

[5] = read-out: Pselectin, SELP (gene 6403); assay: BSK_4H_Pselectin: BioMAP Diversity Plus: 4H Assay for Pselectin Biomarker Activity (AID 2283026); details: primary human endothelial cells (HUVEC); actives raise or lower the signal
Procedure, shortened: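 ELISA of surface P-selectin on HUVEC, 24 h after dosing, with parallel SRB staining (0.1% after 10% TCA fixation, 560 nm) for overt cytotoxicity. Activity fitted in both directions relative to DMSO.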

[6] = BSK_4H_SRB: Viability Assessment in the BioMAP Diversity Plus: 4H Assay (AID 2283027); details: primary human endothelial cells (HUVEC);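 note: cells exposed to compound for 24 h before staining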;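 for AC50: curves fitted both ways versus DMSO so AC50 may be loss or gain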
Procedure, shortened: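 Cytotoxicity read-out in primary human endothelial cells: after 24 h compound exposure, cells were TCA-fixed (10%), stained with 0.1% SRB and absorbance taken at 560 nm. Values fitted in both directions relative to DMSO.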

[7] = BSK_BE3C_SRB: Viability Assessment in the BioMAP Diversity Plus: BE3C Assay (AID 2283028); details: primary human bronchial epithelial cells;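 for AC50: fitted both ways so AC50 may mark signal gain or loss versus DMSO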
Procedure, shortened: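 Cells (human bronchial epithelial, primary) are treated with chemicals, and after 24 h the parallel cultures are fixed in 10% TCA. These are then stained with 0.1% SRB and read at 560 nm. Gain or loss of signal is fitted relative to DMSO.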

[8] = read-out: Thrombomodulin, THBD (gene 7056); assay: BSK_3C_Thrombomodulin: BioMAP Diversity Plus: 3C Assay for Thrombomodulin Biomarker Activity (AID 2283029); details: primary human endothelial cells (HUVEC); actives raise or lower the signal
Procedure, shortened: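 ELISA measurement of thrombomodulin on HUVEC surface 24 h after chemical dosing; activity fitted in both directions relative to DMSO vehicle.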

[9] = read-out: Urokinase-type plasminogen activator receptor (uPAR), PLAUR (gene 5329); assay: BSK_4H_uPAR: BioMAP Diversity Plus: 4H Assay for Urokinase-type plasminogen activator receptor (uPAR) Biomarker Activity (AID 2283030); details: primary human endothelial cells (HUVEC); actives raise or lower the signal
Procedure, shortened: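 Cell-surface uPAR ELISA signal, measured 24 h after dosing human umbilical vein endothelial cells, was analyzed with bidirectional fitting relative to DMSO. Parallel SRB staining of total protein tracked overt cytotoxicity.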

[10] = read-out: Vascular cell adhesion molecule 1 (VCAM1), VCAM1 (gene 7412); assay: BSK_4H_VCAM1: BioMAP Diversity Plus: 4H Assay for Vascular cell adhesion molecule 1 (VCAM1) Biomarker Activity (AID 2283033); details: primary human endothelial cells (HUVEC); actives raise or lower the signal
Procedure, shortened: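 VCAM-1 ELISA read 24 h after chemical dosing of HUVEC in the BioMAP 4H system, with gain or loss of signal fitted relative to DMSO. Parallel SRB staining (560 nm) checked overt cytotoxicity.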

[11] = read-out: Interferon-gamma inducible Protein 10 (IP10), CXCL10 (gene 3627); assay: BSK_BE3C_IP10: BioMAP Diversity Plus: BE3C Assay for Interferon-gamma inducible Protein 10 (IP10) Biomarker Activity (AID 2283034); details: primary human bronchial epithelial cells; actives raise or lower the signal
Procedure, shortened: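 IP-10 quantified by ELISA in human primary bronchial epithelial cell cultures at 24 hours post-dosing. Gain or loss of signal fitted relative to DMSO; parallel SRB staining assessed overt cytotoxicity.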

[12] = read-out: Monokine induced gamma interferon (MIG), CXCL9 (gene 4283); assay: BSK_BE3C_MIG: BioMAP Diversity Plus: BE3C Assay for Monokine induced gamma interferon (MIG) Biomarker Activity (AID 2283035); details: primary human bronchial epithelial cells; actives raise or lower the signal
Procedure, shortened: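 ELISA quantified MIG after 24 h exposure of primary bronchial epithelial cultures, analysed in both directions relative to DMSO. Cytotoxicity tracked in parallel cultures by sulforhodamine B staining.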

[13] = read-out: Plasminogen activator inhibitor-1 (PAI1), SERPINE1 (gene 5054); assay: BSK_BE3C_PAI1: BioMAP Diversity Plus: BE3C Assay for Plasminogen activator inhibitor-1 (PAI1) Biomarker Activity (AID 2283037); details: primary human bronchial epithelial cells; actives raise or lower the signal
Procedure, shortened: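 PAI-1 was measured by ELISA in human primary bronchial epithelial cultures 24 h after chemical dosing, with cytotoxicity checked by SRB total-protein staining in parallel cultures. Activity was fitted in both directions relative to DMSO.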

[14] = read-out: urokinase plasminogen activator (uPA), PLAU (gene 5328); assay: BSK_BE3C_uPA: BioMAP Diversity Plus: BE3C Assay for urokinase plasminogen activator (uPA) Biomarker Activity (AID 2283038); details: primary human bronchial epithelial cells; actives raise or lower the signal
Procedure, shortened: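 Bronchial epithelial cells (human, primary); chemical 24 h; uPA by ELISA; bidirectional fit vs DMSO. SRB (0.1%, after 10% TCA fixation, 560 nm) in parallel cultures for cytotoxicity.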

[15] = read-out: Urokinase-type plasminogen activator receptor (uPAR), PLAUR (gene 5329); assay: BSK_BE3C_uPAR: BioMAP Diversity Plus: BE3C Assay for Urokinase-type plasminogen activator receptor (uPAR) Biomarker Activity (AID 2283039); details: primary human bronchial epithelial cells; actives raise or lower the signal
Procedure, shortened: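 uPAR levels were measured by ELISA after 24 h compound treatment of primary human bronchial epithelial cells, fitted in both directions relative to DMSO. Parallel SRB staining served as the cytotoxicity read-out.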

[16] = read-out: Interleukin-6 (IL6), IL6 (gene 3569); assay: BSK_CASM3C_IL6: BioMAP Diversity Plus: CASM3C Assay for Interleukin-6 (IL6) Biomarker Activity for (AID 2283040); details: primary human coronary artery smooth muscle cells; actives raise or lower the signal
[17] = read-out: Tissue plasminogen activator (tPA), PLAT (gene 5327); assay: BSK_BE3C_tPA: BioMAP Diversity Plus: BE3C Assay for Tissue plasminogen activator (tPA) Biomarker Activity (AID 2283041); details: primary human bronchial epithelial cells; actives raise or lower the signal;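 note: tPA level quantified by ELISA one day after compound addition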
Procedure, shortened: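 tPA measured by ELISA 24 h after dosing human primary bronchial epithelial cells (BE3C system). Changes in either direction were fitted against DMSO. Parallel cultures were stained with SRB to flag overt cytotoxicity.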

[18] = read-out: Interleukin-8 (IL8), CXCL8 (gene 3576); assay: BSK_CASM3C_IL8: BioMAP Diversity Plus: CASM3C Assay for Interleukin-8 (IL8) Biomarker Activity (AID 2283042); details: primary human coronary artery smooth muscle cells; actives raise or lower the signal;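 note: IL-8 protein level quantified by ELISA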
[19] = BSK_3C_Vis: BioMAP Diversity Plus: 3C Assay for Morphology Visualization (AID 2283025); details: primary human endothelial cells (HUVEC);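 note: fitted both ways so gain or loss versus DMSO counts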;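 for AC50: light microscopy image of cell morphology used as background control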
Procedure, shortened: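 Light-microscopy visualization of HUVEC cultures at 24 h post-treatment, with DMSO as baseline for bidirectional fitting.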

[20] = read-out: Transforming growth factor beta 1 (TGFb1), TGFB1 (gene 7040); assay: BSK_BE3C_TGFb1: BioMAP Diversity Plus: BE3C Assay for Transforming growth factor beta 1 (TGFb1) Biomarker Activity (AID 2283036;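 note: TGF-b1 protein level measured by ELISA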); details: primary human bronchial epithelial cells; actives raise or lower the signal
Procedure, shortened: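 ELISA readout of TGF-b1 from human lung bronchial epithelial primary cells, taken 24 h post-treatment. Gain or loss of signal fitted relative to DMSO baseline, with parallel SRB staining for overt cytotoxicity.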

Measured: AC50

Nc1ccc(N)c(Cl)c1
active: [3] 28.6 µM and 30.6 µM | [4] 150 nM and 1.5 µM | [5] 6.21 µM and 3.97 µM | [6] 27.4 µM and 30.5 µM | [10] 20 µM and 19.6 µM | [13] 3.32 µM and 2.4 µM | [15] 11.1 µM and 4.19 µM
not listed: [19] | [20]
inactive: all other assays above

CN1C(=O)N(C)C(O)C1O (configuration not stated)
not listed: [2] | [19] | [20]
inactive: all other assays above

C#CC1(O)CC[C@H]2[C@@H]3CCC4=CCCC[C@@H]4[C@H]3CC[C@@]21C (some centres not stated)
inactive: [2] | [20] | [13] | [17]
active: [1] 12.9 µM | [3] 6.9 µM | [4] 36.4 µM | [19] 8.8 µM | [5] 11.4 µM | [6] 8.54 µM | [7] 29.9 µM | [8] 12 µM | [9] 20 µM | [10] 15.1 µM | [11] 34.8 µM | [12] 36 µM | [14] 20 µM | [15] 20 µM | [16] 6.06 µM | [18] 32.8 µM

c1ccc2c(c1)ccc1ncccc12
active: [3] 14.3 µM | [19] 38.9 µM | [5] 20 µM | [6] 20 µM | [9] 20 µM
not listed: [2]
inactive: all other assays above

CC(C)C(=O)C(C)C
not listed: [2]
inactive: all other assays above

O=C(c1ccc(O)cc1)c1ccc(O)cc1O
inactive: [1] | [3] | [4] | [5] | [6] | [7] | [8] | [9] | [10] | [11] | [12] | [14] | [15] | [16] | [17] | [18]
active: [4] 12.9 µM | [9] 9.72 µM | [13] 13.2 µM and 12.6 µM
